Assay results from PubChem BioAssay AID1159580 (chemical genetic matrix, 2015).
The whole screen tested about 5,500 compounds, of which about 2,000 (36%) were called active. Roughly 18% stayed inconclusive and do not appear here. Rule as the data show it: active = normalized growth mostly below about 0.91 (no sharp cut-off); inconclusive = no clear call, values can overlap the other calls; inactive = mostly above about 0.92. Some of the results follow.

Experiment: chemical genetic growth profiling, strain panel (AID 1159580);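 also: tested at 20 µM; growth read once vehicle control cultures reached saturation at 30 °C; 1 = growth at the plate median or of vehicle wells; lower values mean less growth of the strain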
Conditions: S. cerevisiae deletion strains, growth OD

Measured: normalized growth

CC(CC(=O)C(O)C(C)(C)O)C1C(=O)CC2(C)C3=CCC4C(C)(C)C(OC5OCC(O)C(O)C5O)CCC45CC35C(O)CC12C (configuration not stated)
inactive: locus YAL021C, strain ccr4, active compounds read low 1.01 | locus YAL026C, strain drs2, active compounds read low 1.01 | locus YAL030W, strain snc1, active compounds read low 1.01 | locus YBL061C, strain skt5, active compounds read low 1.01 | locus YBR009C, strain hhf1, active compounds read low 1.01 | locus YBR023C, strain chs3, active compounds read low 1.02 | locus YBR171W, strain sec66, active compounds read low 1.03 | locus YBR231C, strain swc5, active compounds read low 1.01 | locus YBR279W, strain paf1, active compounds read low 1.02 | locus YCL011C, strain gbp2, active compounds read low 1.01 | locus YCL016C, strain dcc1, active compounds read low 1.01 | locus YCL061C, strain MRC1, active compounds read low 1.01 | locus YCL069W, strain vba3, active compounds read low 1 | locus YCR088W, strain abp1, active compounds read low 1.02 | locus YDL005C, strain med2, active compounds read low 1.01 | locus YDL040C, strain nat1, active compounds read low 1.02 | locus YDR001C, strain nth1, active compounds read low 1.01 | locus YDR069C, strain doa4, active compounds read low 1.01 | locus YDR137W, strain rgp1, active compounds read low 0.974 | locus YDR159W, strain sac3, active compounds read low 1.02 | locus YDR195W, strain ref2 0.987 | locus YDR297W, strain sur2, active compounds read low 1.01 | locus YDR334W, strain swr1, active compounds read low 1.02 | locus YDR335W, strain msn5, active compounds read low 1.02 | locus YDR392W, strain spt3, active compounds read low 1.04 | locus YEL003W, strain gim4, active compounds read low 1.01 | locus YEL037C, strain rad23, active compounds read low 1.07 | locus YEL061C, strain CIN8 (second series), active compounds read low 1.01 | locus YER015W, strain faa2, active compounds read low 1.01 | locus YER016W, strain bim1, active compounds read low 1.02 | locus YER111C, strain swi4, active compounds read low 1.01 | locus YER155C, strain BEM2 (second series), active compounds read low 1.02 | locus YFR010W, strain ubp6, active compounds read low 1.01 | locus YGL167C, strain pmr1, active compounds read low 1.01 | locus YGL173C, strain kem1, active compounds read low 1.03 | locus YGL227W, strain vid30, active compounds read low 1.01 | locus YGL240W, strain doc1, active compounds read low 1.01 | locus YGL253W, strain hxk2, active compounds read low 1.02 | locus YHR013C, strain ard1, active compounds read low 1.02 | locus YHR027C, strain rpn1, active compounds read low 1.01 | locus YHR142W, strain chs7, active compounds read low 1 | locus YJL092W, strain hpr5, active compounds read low 1.02 | locus YJL095W, strain BCK1 (second series), active compounds read low 1.01 | locus YJL115W, strain asf1, active compounds read low 1.01 | locus YJL129C, strain trk1, active compounds read low 1.02 | locus YJL154C, strain vps35, active compounds read low 1.02 | locus YJL164C, strain tpk1, active compounds read low 1.03 | locus YJL166W, strain qcr8, active compounds read low 1.01 | locus YJL187C, strain SWE1, active compounds read low 1.01 | locus YKL160W, strain elf1, active compounds read low 1.01 | locus YKR026C, strain gcn3, active compounds read low 1.02 | locus YKR091W, strain srl3, active compounds read low 1.02 | locus YLL001W, strain dnm1, active compounds read low 1.03 | locus YLL026W, active compounds read low 1.02 | locus YLL041C, strain sdh2, active compounds read low 1.01 | locus YLR027C, strain aat2, active compounds read low 1 | locus YLR221C, strain rsa3, active compounds read low 1.01 | locus YLR258W, strain gsy2, active compounds read low 1.02 | locus YLR262C, strain YPT6 (second series), active compounds read low 1.02 | locus YLR320W, strain mms22, active compounds read low 1.03 | locus YLR342W, strain FKS1, active compounds read low 1.01 | locus YLR357W, strain rsc2, active compounds read low 1.02 | locus YLR370C, strain arc18, active compounds read low 0.995 | locus YLR384C, strain iki3, active compounds read low 1.01 | locus YML120C, strain ndi1, active compounds read low 1.02 | locus YMR058W, strain fet3, active compounds read low 1.01 | locus YMR125W, strain sto1, active compounds read low 1.03 | locus YMR129W, active compounds read low 1.01 | locus YMR205C, strain PFK2, active compounds read low 1.02 | locus YMR231W, strain pep5, active compounds read low 1 | locus YNL071W, strain lat1, active compounds read low 1.01 | locus YNL209W, strain ssb2, active compounds read low 1.01 | locus YNL248C, strain rpa49, active compounds read low 1.01 | locus YNL322C, strain KRE1 (second series), active compounds read low 1.01 | locus YNR049C, strain mso1, active compounds read low 1.02 | locus YOR001W, strain rrp6, active compounds read low 1.01 | locus YOR070C, strain gyp1, active compounds read low 1.01 | locus YOR080W, strain dia2, active compounds read low 1.02 | locus YOR083W, strain WHI5, active compounds read low 1.02 | locus YOR106W, strain vam3, active compounds read low 1 | locus YOR265W, strain rbl2, active compounds read low 1.01 | locus YOR270C, strain vph1, active compounds read low 1.02 | locus YOR290C, strain snf2, active compounds read low 1.02 | locus YPL051W, strain arl3, active compounds read low 1.01 | locus YPL078C, strain atp4, active compounds read low 1.02 | locus YPL106C, strain sse1, active compounds read low 1 | locus YPL240C, strain hsp82, active compounds read low 1.02
